The source made the active and inactive calls.

A short description of assay [1]: optical density shifts of acrAB sulA E. coli – strain DRC41, OD650, 48 h, E. coli filamentation inducer project, primary screen (AID 1152).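 Further: E. coli MC1000 strain DRC41 lacking acrAB efflux pump and sulA.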 As to conditions: higher = more signal, called active from +8 up or from −8 down.
The nature of assay [2]: probe aLefty1 binding on compound microarray – biochemical, small-molecule microarray, 635/667 nm fluorescence, primary screen (AID 1153).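 Further: score merges spot fluorescence with signal-to-noise ratio from the scanned slide images.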 The settings on record: higher = more signal.
Assay [3] is described as follows: plasmodial surface anion channel blockers, osmotic lysis – cell-based, P. falciparum Indochina, OD700, 1 h, primary screen (AID 1154). As to conditions: P. falciparum Indochina infected RBC osmotic lysis, higher = more signal, called active from +8 up or from −8 down.
Assay [4] in a line: plasmodial surface anion channel blockers, osmotic lysis – cell-based, P. falciparum Indochina, OD700, 2 h, primary screen (AID 1155).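 Further: lysis reports solute entry through the parasite surface anion channel PSAC.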 The settings on record: P. falciparum Indochina infected erythrocytes, higher = more signal, called active from +8 up or from −8 down.
Assay [5] in a line: changes in parasitized red cell lysis, either direction – P. falciparum Indochina, OD700, 3 h, PSAC antagonist project, primary screen (AID 1156). The settings on record: P. falciparum-infected erythrocytes, osmotic lysis, higher = more signal, called active from +8 up or from −8 down.
Assay [6] is described as follows: plasmodial surface anion channel blockers, osmotic lysis – cell-based, P. falciparum Indochina, OD700, 18 h, primary screen (AID 1157). As to conditions: P. falciparum Indochina infected erythrocytes, osmotic lysis OD700, 18 h; higher = more signal, called active from +8 up or from −8 down.
Assay [7] is described as follows: S6 kinase pathway phospho-S6 level changes – cell-based, A549, cytoblot, luminescence, serum-stimulated, primary screen (AID 1158).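 Further: serum-stimulated A549 lung adenocarcinoma cells; signal is phosphorylated S6 detected by cytoblot immunostaining with HRP secondary.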 The settings on record: 5 h, higher = more signal.
Assay [8] addresses NADPH oxidase 2 (Homo sapiens) (UniProt P04839). As to the kind of experiment: compounds shifting NOX2 Amplex Red fluorescence – cell-based, HEK293-NOX2, PMA-stimulated, NOX inhibitor project, primary screen (AID 1159). Further: test concentration not given here. The settings on record: 45 min, higher = more signal, called active from +8 up or from −8 down.
The target in assay [9] is NADPH oxidase 4 (Homo sapiens) (UniProt Q9NPH5). As to the kind of experiment: compounds shifting NOX4 Amplex Red fluorescence – cell-based, HEK293-NOX4, tetracycline-induced, NOX inhibitor project, primary screen (AID 1160). As to conditions: HEK293-NOX4, Amplex Red H2O2 fluorescence, 45 min; higher = more signal, called active from +8 up or from −8 down.
Chain of NADPH oxidase 4 (Homo sapiens) (Q9NPH5 whole entry, looked up): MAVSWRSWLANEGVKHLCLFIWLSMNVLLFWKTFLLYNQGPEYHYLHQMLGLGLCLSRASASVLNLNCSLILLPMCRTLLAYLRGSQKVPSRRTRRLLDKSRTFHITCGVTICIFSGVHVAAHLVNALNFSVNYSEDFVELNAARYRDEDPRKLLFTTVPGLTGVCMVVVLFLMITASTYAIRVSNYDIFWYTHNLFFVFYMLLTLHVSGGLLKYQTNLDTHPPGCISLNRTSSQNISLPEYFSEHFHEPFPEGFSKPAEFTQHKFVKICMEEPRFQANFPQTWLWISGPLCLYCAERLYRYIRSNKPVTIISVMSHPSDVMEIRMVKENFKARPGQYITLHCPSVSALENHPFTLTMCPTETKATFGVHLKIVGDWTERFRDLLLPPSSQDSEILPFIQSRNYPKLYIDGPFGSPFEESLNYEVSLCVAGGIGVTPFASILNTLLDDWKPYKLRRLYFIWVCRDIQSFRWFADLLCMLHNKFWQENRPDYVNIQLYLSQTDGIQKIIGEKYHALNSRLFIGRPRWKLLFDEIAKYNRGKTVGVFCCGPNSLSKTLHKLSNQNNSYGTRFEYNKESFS
Assay [10] addresses NADPH oxidase 5 (Homo sapiens) (UniProt Q96PH1). As to the kind of experiment: compounds shifting NOX5 Amplex Red fluorescence – cell-based, HEK293-NOX5, NOX inhibitor project, primary screen (AID 1161). As to conditions: HEK293-NOX5, ionomycin, 45 min, higher = more signal.

Chain of NADPH oxidase 2 (Homo sapiens) (P04839 whole entry, looked up): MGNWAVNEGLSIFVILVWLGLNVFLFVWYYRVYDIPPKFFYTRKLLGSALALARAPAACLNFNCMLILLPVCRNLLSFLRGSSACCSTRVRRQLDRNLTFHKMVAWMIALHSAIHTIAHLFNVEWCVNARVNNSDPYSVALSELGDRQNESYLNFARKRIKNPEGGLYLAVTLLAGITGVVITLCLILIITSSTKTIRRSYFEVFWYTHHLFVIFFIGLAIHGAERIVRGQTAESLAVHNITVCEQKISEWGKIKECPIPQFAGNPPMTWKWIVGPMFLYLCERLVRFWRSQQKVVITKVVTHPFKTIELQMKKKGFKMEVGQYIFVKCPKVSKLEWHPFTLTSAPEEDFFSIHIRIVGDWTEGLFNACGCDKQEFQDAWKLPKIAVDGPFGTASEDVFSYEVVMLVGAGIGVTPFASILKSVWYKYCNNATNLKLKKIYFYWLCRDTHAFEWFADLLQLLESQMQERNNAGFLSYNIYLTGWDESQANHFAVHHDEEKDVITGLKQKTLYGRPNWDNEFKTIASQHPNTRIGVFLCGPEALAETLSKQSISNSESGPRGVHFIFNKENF
Chain of NADPH oxidase 5 (Homo sapiens) (Q96PH1 whole entry, looked up): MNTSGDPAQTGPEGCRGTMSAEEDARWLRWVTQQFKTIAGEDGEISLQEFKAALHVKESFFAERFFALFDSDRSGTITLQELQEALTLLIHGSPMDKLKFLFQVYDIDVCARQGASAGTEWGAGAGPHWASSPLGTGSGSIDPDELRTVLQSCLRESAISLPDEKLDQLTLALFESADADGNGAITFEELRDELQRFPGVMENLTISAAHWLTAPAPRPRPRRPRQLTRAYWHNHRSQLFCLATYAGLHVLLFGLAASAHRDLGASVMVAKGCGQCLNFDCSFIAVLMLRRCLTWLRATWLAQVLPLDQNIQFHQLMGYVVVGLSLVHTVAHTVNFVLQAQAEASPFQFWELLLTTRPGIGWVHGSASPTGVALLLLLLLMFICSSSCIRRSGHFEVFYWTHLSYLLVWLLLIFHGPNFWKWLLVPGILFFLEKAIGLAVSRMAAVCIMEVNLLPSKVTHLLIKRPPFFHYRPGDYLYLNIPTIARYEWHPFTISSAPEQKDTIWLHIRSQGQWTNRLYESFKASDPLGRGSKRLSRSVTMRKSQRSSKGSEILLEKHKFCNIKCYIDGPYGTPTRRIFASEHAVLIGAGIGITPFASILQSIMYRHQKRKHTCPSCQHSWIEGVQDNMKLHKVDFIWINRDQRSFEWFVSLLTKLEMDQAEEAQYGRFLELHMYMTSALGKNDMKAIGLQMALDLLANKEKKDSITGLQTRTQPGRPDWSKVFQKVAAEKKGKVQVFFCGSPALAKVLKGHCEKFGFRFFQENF

On to `COc1ccc([Si](C)(C)[C@@H]2[C@@H](CCO)O[C@]3(C(=O)N(Cc4cccc(N5CCCCC5=O)c4)c4ccccc43)[C@H]2C)cc1`, for which the z-score in assay [1] was -0.402 (inactive); in assay [3] it was 5.77 (inactive); in assay [4], 2.69 (inactive); in assay [5] it was 0.703 (inactive); in [6], 2 (inactive); in [7] it was -0.549. Also, the z-score in [8] is -2.79 (inactive); in assay [9], -0.322 (inactive); in assay [10] it was 1.54. The same compound yielded a composite z-score in assay [2] of 0.236.

Consider `C=C(/C(=C/C[C@@H](OC(C)=O)c1ccc(CO)o1)c1cnc2ccccc2c1)C(C)C`, for which the z-score in assay [1] is 0.727 (inactive); in assay [3], 4.83 (inactive); in assay [4], 1.28 (inactive); in assay [5], 1.74 (inactive); in [6] it was 0.332 (inactive); in assay [7], 1.04. Further, the z-score in assay [8] was 0.334 (inactive); in [9], -1.99 (inactive); in [10], -0.957. This compound had a composite z-score in [2] of -0.147.

With `COC(=O)[C@@]1(Cc2ccc(OC)cc2)[C@H]2c3cc(C(=O)N4CCCC4)n(CCc4ccccn4)c3C[C@H]2CN1C(=O)c1ccccc1`, the z-score in [1] is -1.76 (inactive); in [3], 1.15 (inactive); in [4] it was 0.453 (inactive); in [5], 0.924 (inactive); in assay [6], 0.518 (inactive); in assay [7] it was 0.958. Also, the z-score in [8] is 0.48 (inactive); in assay [9] it was -2.11 (inactive); in assay [10], -3.82. This compound gave a composite z-score in assay [2] of 0.496.

As for `Cc1ccc(S[C@]2(C(=O)NCCN3CCOCC3)CC(=O)N(C3CCCCC3)[C@@H]2c2ccc(CO)cc2)cc1`, the z-score is -0.288 (inactive) in [1]; 1.47 (inactive) in assay [3]; 0.502 (inactive) in assay [4]; 0.512 (inactive) in assay [5]; 0.377 (inactive) in [6]; -0.667 in [7]. The z-score is 0.444 (inactive) in assay [8], 1 (inactive) in [9] and 0.923 in [10]. Also, the composite z-score in assay [2] was 0.136.

Take `COCCOC(=O)N1C(=O)[C@@]2(c3cc(C#CC4(O)CCCCCC4)ccc31)[C@H](c1ccc(O)cc1)N1[C@H](c3ccccc3)[C@H](c3ccccc3)OC(=O)[C@H]1[C@@H]2C(=O)N1CCc2cc(OC)c(OC)cc2C1`: the z-score in assay [1] was 1.23 (inactive); in assay [3], -0.0535 (inactive); in assay [4], 0.49 (inactive); in [5] it was 0.44 (inactive); in assay [6] it was 0.286 (inactive); in [7] it was 0.0108. Besides, the values for the z-score in assay [8], in assay [9] and in assay [10] were -0.0758 (inactive), 0.139 (inactive) and 0.979, respectively. This compound also gave a composite z-score in assay [2] of -0.0099.

For the compound `O=C1C2C=CC(C(O)CCc3ccccc3)N(Nc3ccccc3)C2C(=O)N1c1ccccc1` (stereo not given), the z-score in [1] was -1.7 (inactive); in assay [3], 1.9 (inactive); in [4] it was 1.32 (inactive); in assay [5] it was 0.624 (inactive); in assay [6], 1.42 (inactive); in assay [7], -1.06. In addition, the z-score is -1.26 (inactive) in assay [8], -5.33 (inactive) in [9] and -1.45 in assay [10]. Besides, the composite z-score in assay [2] was found to be 0.767.

Turning to `COCCOC(=O)N1C(=O)[C@@]2(c3cc(C#CCCO)ccc31)[C@H](c1ccc(O)cc1)N1[C@H](c3ccccc3)[C@H](c3ccccc3)OC(=O)[C@H]1[C@@H]2C(=O)N1CCCCCCC1`, the z-score was -0.275 (inactive) in [1]; 0.139 (inactive) in assay [3]; -0.178 (inactive) in assay [4]; -0.599 (inactive) in assay [5]; 0.0501 (inactive) in assay [6]; -0.451 in assay [7]. Besides, the results for the z-score in assay [8], in assay [9] and in assay [10] were 1.17 (inactive), 0.131 (inactive) and 1.38, respectively. Further, the composite z-score in assay [2] was 1.6.

As to `COc1ccc([Si](C)(C)[C@@H]2[C@@H](CCO)O[C@]3(C(=O)N(Cc4cccc(N(C=O)c5ccccc5)c4)c4ccccc43)[C@H]2C)cc1`, the z-score was 0.313 (inactive) in assay [1]; 4.07 (inactive) in assay [3]; 0.49 (inactive) in assay [4]; 2.32 (inactive) in assay [5]; -1.17 (inactive) in assay [6]; 0.62 in assay [7]. Moreover, the z-score in assay [8] was 0.773 (inactive); in assay [9], -0.249 (inactive); in assay [10], -0.78. The composite z-score in assay [2] was determined as 0.0811.

For the compound `O=C1O[C@@H](c2ccccc2)[C@@H](c2ccccc2)N2[C@@H](c3ccc(O)cc3)[C@]3(C(=O)Nc4ccccc43)[C@@H](C(=O)NC[C@H](O)c3ccccc3)[C@H]12`, the z-score in assay [1] was 2.14 (inactive); in [3], 1.36 (inactive); in assay [4], -1.01 (inactive); in assay [5] it was -1.22 (inactive); in assay [6], -1.89 (inactive); in assay [7], 1.09. Further, the z-score in assay [8] was 0.0877 (inactive); in assay [9] it was -0.423 (inactive); in assay [10], 1.42. Also, the composite z-score in [2] was -0.151.

Turning to `COc1ccc([Si](C)(C)[C@@H]2[C@@H](CCO)O[C@]3(C(=O)N(Cc4ccc(N5C(=O)c6cccc7cccc5c67)cc4)c4ccccc43)[C@H]2C)cc1`, the z-score in assay [1] was 0.317 (inactive); in assay [3], 3.28 (inactive); in assay [4], 3.22 (inactive); in assay [5], 0.146 (inactive); in [6], 2.22 (inactive); in assay [7], -0.511. In addition, the z-score in [8] is 0.806 (inactive); in [9], 0.417 (inactive); in assay [10], 2.96. For the same compound, in assay [2], the composite z-score was 0.0355.

As to `C/C=C/[C@H](CCn1cc([C@H](O)c2ccccc2)nn1)[Si](C)(C)c1ccc(OC)cc1`, the z-score is -0.356 (inactive) in assay [1]; 5.6 (inactive) in assay [3]; 0.755 (inactive) in assay [4]; 0.39 (inactive) in assay [5]; 0.13 (inactive) in assay [6]; 0.293 in [7]. In addition, the z-score in assay [8] was 0.576 (inactive); in [9] it was -0.0887 (inactive); in assay [10], -2.11. This compound returned a composite z-score in [2] of 0.0038.

`C=CCC(OC(C)=O)[C@@H]1[C@@H](N(Cc2ccc(-c3cccc(C(F)(F)F)c3)o2)C(=O)c2ccc(C)cc2)c2cc(OCCCO)ccc2N1C(=O)c1ccc2ccccc2n1` (stereo not given in full): the z-score in [1] was 1.55 (inactive); in assay [3], 1.97 (inactive); in assay [4] it was 0.435 (inactive); in assay [5] it was -0.225 (inactive); in assay [6], 0.0644 (inactive); in assay [7], -0.218. Besides, the z-score was -0.0312 (inactive) in assay [8], 0.95 (inactive) in [9] and 2.06 in [10]. Further, the composite z-score in assay [2] came to 0.235.

For the origin of these results see PubChem BioAssay.
